# Results taken from article PMC5540273 (PLoS ONE, 2017).
# Legend:
# Conditions in all cases: concentration: 1 μM, replicates: in singlicate; n = 1
# ASK2 = test system: T1, ASK2
# T1 construct: gene MAP3K6
# AURKA = test system: AURKA
# AURKB = test system: AURKB
# AURKC = test system: AURKC
# AXL = test system: AXL
# BIKE = test system: T2, BIKE
# T2 construct: gene BMP2K
# BLK = test system: BLK
# BMPR1A = test system: BMPR1A
# BMPR1B = test system: BMPR1B
# BMPR2 = test system: BMPR2
# 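Also: KINOMEscan kinase panel screen.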
SMILES,%Inh (ASK2) [%],%Inh (AURKA) [%],%Inh (AURKB) [%],%Inh (AURKC) [%],%Inh (AXL) [%],%Inh (BIKE) [%],%Inh (BLK) [%],%Inh (BMPR1A) [%],%Inh (BMPR1B) [%],%Inh (BMPR2) [%]
CN(c1ccc(F)c(NC(=O)c2cccc(OC(C)(C)C#N)c2Cl)c1)c1ccc2nc(NC(=O)C3CC3)sc2n1,6,22,4,0,6,0,96.3,0,0,0
Cc1ccc(Nc2ccnc(Nc3ccc(C)c(F)c3)n2)cc1O.Cl [GW582868],0,0,0,19,32,29,51,7,30,7
O=C(O)C(F)(F)F.O=c1[nH]ccc2nc(N[C@@H]3CCNC3)nc(Nc3ccc4c(c3)S(=O)(=O)CC4)c12 [GSK2181306],38,83,72,87,100,98.8,28,0,7,99.5
O=C(O)C(F)(F)F.O=c1[nH]ccc2nc(N[C@@H]3CCNC3)nc(Nc3cc(Cl)cc(Cl)c3)c12 [GSK2188764],4,97.3,75,69,92.1,97.6,0,0,0,70
Fc1cc(Cl)ccc1Nc1ccnc2cc(-c3ccc(CN4CCSCC4)o3)ccc12 [GW560106],0,100,0,18,33,4,97.7,14,45,5
O=C(Nc1n[nH]c2cc(-c3cccs3)ccc12)C1CC1 [SB-731284],39,42,51,42,0,84,0,2,35,24
Nc1ncnc2scc(-c3ccc(NC(=O)Cc4cc(F)ccc4F)cc3)c12.O=C(O)C(F)(F)F [SB-731254-M],21,53,98.6,45,36,7,36,22,10,0
Cc1cccc(Nc2nc(N[C@H]3CCCC[C@H]3N)ncc2C(N)=O)c1.Cl [GSK986310],6,0,24,62,59,50,67,12,0,28
Cn1cc(-c2ccc3c(c2)CCN3C(=O)Cc2cc(F)cc(F)c2F)c2c(N)ncnc21 [GSK2634140],0,18,92.6,59,89,33,72,0,5,0
Cc1cc(-c2c(-c3ccc(F)cc3)ncn2CCCN2CCOCC2)nc(N)n1 [SB-222517],14,28,39,3,0,0,8,20,0,35
Cc1ccc(NC(=O)c2ccnc(N3CCCCC3)c2)cc1-c1ccc(C(=O)NCC2CC2)cc1 [GW775610],0,66,25,35,31,10,10,0,0,0
CCn1c(-c2nonc2N)nc2c(-c3ccccc3)ncc(OCCCN)c21.O=C(O)C(F)(F)F.O=C(O)C(F)(F)F [GSK260205],0,0,36,0,0,8,20,0,0,2
Cc1ccc(NC(=O)c2cccc(N3CCCCC3)c2)cc1-c1ccc(C(=O)NCC2CC2)cc1 [GSK1917008],11,0,0,7,5,13,72,0,2,0
CC(C)NCC(Cc1ccccc1)NC(=O)c1cc(Br)c(-c2ccnc3[nH]ccc23)s1.Cl.Cl (stereo not drawn) [GSK1383281],11,95.1,93.8,91.7,74,79,0,0,0,8
O=C(Nc1n[nH]c2nc(-c3cccc(O)c3)ccc12)C1CC1 [SB-711805],0,9,19,23,12,34,0,8,86,34
